# Test results as given in the supplement of paper PMC10849652.
# Targets with a hit are over-represented here; the source holds about 7,900 in all. About 0.6% of all pairs of compound and target were hits.
# Compound: CC1=NC(=CC=C1)C2=C(N=C(N2)C(C)(C)C)C3=CC4=NC=CN=C4C=C3
# Test: log2 fold change, soluble protein after heating vs DMSO (PISA); higher = thermal stabilisation; K562 cells, 10 uM, 30 min; active = over 0.2 and 3.5 SD of the protein, either way, in both replicates (recomputed)
# How it was run: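 K562 cells at 2×10^6 cells/mL were treated for 30 min with 10 μM compound, and aliquots were heated for 3 min over 48°C-58°C before pooling. Extraction used PBS with 0.5% NP-40 at 4°C, and soluble protein was the supernatant after 21,000xg for 90 min, measured by TMTpro 16plex LC-MS/MS with channel sums equalised. Thermal stability values, relative to control samples and from duplicates, are log2 fold changes.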
# UniProt Q99848, sequence (Q99848 whole entry, looked up): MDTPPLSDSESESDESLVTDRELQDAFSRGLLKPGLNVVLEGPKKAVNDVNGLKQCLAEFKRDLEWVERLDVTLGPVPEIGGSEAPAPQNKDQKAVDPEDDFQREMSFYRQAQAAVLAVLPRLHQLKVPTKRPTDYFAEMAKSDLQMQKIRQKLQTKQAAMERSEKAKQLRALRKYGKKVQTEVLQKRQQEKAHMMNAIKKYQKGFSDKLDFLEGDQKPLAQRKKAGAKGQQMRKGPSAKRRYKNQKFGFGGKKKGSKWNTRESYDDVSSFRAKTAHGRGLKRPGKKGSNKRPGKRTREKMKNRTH
# UniProt Q8N128, sequence (Q8N128 whole entry, looked up): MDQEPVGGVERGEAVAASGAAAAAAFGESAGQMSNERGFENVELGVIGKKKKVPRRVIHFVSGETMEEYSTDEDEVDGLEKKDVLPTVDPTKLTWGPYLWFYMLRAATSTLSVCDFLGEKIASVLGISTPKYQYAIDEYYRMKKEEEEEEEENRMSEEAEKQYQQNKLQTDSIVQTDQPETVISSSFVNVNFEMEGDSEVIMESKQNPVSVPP
# UniProt Q7L014, sequence (Q7L014 whole entry, looked up): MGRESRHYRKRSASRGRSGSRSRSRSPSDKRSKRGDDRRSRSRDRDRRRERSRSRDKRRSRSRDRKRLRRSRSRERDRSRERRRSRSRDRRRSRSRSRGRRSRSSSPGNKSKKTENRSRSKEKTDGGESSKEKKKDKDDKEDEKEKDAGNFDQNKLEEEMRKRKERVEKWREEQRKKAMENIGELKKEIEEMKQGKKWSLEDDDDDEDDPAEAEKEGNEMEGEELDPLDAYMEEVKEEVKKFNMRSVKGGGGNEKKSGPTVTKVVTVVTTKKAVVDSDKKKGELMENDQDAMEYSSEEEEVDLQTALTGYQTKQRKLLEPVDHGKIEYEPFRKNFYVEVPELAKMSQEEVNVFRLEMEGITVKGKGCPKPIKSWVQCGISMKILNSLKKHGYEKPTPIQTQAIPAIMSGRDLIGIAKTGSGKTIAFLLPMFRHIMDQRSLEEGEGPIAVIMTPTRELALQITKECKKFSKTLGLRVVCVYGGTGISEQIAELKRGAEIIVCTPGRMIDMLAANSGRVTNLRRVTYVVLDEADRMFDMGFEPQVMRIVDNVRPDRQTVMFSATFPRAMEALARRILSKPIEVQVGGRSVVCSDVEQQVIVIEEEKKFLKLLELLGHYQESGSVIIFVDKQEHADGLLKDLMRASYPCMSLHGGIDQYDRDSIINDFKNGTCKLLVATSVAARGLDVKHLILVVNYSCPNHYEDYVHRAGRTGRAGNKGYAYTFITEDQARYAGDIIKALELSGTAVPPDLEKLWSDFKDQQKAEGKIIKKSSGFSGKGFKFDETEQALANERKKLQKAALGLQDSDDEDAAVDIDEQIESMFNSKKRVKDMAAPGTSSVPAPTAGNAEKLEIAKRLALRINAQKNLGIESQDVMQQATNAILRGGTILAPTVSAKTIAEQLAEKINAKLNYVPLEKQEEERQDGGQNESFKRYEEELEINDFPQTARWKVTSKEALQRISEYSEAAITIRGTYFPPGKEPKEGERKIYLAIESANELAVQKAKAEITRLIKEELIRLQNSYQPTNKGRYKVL
# UniProt Q9UBQ6, sequence (Q9UBQ6 whole entry, looked up): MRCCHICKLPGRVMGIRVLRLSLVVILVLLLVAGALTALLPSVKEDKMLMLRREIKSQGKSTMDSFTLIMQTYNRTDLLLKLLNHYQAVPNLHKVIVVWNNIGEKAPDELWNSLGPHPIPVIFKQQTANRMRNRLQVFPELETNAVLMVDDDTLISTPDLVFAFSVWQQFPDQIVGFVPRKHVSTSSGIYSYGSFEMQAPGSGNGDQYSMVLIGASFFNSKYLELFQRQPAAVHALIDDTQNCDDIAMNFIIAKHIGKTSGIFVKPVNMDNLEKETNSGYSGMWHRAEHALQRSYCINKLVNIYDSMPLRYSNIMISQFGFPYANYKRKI
# UniProt O75071, sequence (O75071 whole entry, looked up): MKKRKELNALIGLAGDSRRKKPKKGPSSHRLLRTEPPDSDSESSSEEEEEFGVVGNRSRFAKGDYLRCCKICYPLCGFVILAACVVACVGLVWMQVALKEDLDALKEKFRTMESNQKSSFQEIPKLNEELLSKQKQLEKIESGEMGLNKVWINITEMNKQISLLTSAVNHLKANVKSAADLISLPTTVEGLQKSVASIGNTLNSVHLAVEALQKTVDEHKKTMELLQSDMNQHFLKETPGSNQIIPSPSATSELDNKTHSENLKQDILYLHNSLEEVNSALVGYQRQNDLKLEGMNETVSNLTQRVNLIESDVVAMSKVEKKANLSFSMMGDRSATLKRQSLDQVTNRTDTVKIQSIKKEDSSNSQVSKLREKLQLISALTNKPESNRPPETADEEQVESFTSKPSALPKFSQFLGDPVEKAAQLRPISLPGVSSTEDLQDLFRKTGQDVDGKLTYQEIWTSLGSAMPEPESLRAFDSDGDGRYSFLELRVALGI
# UniProt Q58WW2, sequence (Q58WW2 whole entry, looked up): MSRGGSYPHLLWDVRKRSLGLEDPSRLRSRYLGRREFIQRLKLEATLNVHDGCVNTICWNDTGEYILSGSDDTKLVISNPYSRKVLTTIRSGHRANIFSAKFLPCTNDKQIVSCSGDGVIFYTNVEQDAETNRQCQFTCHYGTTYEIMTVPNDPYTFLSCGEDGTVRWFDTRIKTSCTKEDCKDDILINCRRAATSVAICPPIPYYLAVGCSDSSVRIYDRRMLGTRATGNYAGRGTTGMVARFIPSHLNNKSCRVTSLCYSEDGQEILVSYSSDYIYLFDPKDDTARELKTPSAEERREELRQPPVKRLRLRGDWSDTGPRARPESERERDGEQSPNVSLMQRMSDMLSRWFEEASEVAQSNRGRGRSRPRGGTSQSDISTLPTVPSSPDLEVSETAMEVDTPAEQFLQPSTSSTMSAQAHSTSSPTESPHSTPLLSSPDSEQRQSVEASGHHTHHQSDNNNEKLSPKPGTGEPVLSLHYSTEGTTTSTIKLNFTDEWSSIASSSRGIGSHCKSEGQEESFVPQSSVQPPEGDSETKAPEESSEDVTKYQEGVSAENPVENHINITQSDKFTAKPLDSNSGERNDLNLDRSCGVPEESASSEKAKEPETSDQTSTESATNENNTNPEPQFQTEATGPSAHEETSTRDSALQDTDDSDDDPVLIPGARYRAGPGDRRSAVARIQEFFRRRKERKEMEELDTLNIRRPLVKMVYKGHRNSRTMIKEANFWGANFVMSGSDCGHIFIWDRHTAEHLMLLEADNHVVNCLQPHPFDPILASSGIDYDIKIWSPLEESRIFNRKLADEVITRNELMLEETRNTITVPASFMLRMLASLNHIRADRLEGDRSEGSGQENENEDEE
# UniProt Q96EV8, sequence (Q96EV8 whole entry, looked up): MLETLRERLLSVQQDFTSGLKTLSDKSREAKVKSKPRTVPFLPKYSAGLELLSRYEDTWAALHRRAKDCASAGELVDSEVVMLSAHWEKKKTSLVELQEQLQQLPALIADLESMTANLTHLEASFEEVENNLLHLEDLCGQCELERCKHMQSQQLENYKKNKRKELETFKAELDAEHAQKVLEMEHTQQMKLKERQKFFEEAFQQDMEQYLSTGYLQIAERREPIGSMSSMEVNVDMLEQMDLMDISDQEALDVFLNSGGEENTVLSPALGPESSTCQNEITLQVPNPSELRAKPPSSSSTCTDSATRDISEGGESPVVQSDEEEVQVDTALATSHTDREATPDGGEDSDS
# UniProt Q9H2P9, sequence (Q9H2P9 whole entry, looked up): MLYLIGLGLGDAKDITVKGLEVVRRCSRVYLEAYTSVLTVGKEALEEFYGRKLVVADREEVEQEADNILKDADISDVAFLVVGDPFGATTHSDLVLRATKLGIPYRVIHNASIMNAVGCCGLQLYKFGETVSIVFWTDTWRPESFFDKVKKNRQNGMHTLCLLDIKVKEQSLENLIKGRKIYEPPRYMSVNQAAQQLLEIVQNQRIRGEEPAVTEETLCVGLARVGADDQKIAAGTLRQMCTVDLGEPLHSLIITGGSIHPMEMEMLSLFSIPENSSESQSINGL
# UniProt P09622, sequence (P09622 whole entry, looked up): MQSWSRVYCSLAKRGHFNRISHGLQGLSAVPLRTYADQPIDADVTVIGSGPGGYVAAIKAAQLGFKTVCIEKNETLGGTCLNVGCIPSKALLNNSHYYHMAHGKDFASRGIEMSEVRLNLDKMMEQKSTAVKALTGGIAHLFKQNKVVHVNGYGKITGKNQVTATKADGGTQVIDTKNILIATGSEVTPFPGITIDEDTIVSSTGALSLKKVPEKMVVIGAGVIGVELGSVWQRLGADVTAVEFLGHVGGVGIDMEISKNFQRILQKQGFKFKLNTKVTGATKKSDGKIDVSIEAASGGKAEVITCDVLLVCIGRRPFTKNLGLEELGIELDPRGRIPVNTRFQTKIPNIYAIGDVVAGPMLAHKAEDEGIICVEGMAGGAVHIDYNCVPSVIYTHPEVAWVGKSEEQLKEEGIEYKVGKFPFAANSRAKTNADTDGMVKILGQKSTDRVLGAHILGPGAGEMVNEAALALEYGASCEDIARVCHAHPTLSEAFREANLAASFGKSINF
# UniProt Q13011, sequence (Q13011 whole entry, looked up): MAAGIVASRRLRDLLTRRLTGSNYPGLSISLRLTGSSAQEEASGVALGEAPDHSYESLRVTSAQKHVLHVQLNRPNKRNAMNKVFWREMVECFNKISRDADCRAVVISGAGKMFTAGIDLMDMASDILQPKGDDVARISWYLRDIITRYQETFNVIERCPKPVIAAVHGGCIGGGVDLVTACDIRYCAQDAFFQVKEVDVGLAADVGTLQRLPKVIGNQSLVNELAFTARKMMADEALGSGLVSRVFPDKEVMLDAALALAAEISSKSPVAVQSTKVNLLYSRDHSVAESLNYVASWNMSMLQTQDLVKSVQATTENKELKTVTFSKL
# UniProt Q96GG9, sequence (Q96GG9 whole entry, looked up): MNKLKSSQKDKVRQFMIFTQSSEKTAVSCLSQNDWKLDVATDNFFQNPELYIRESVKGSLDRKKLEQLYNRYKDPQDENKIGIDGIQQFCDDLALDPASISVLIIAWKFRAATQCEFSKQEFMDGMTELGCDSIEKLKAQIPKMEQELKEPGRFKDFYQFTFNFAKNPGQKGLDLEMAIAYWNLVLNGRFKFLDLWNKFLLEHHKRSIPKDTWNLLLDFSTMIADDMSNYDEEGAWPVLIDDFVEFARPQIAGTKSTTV
row,Target,log2 fold change
1,FAM3A (UniProt P98173),0.003 (inactive)
2,CTSZ (UniProt Q9UBR2),0.002 (inactive)
3,DMXL1 (UniProt Q9Y485),0.017 (inactive)
4,EXTL2 (UniProt Q9UBQ6),-0.003 (inactive)
5,CUEDC2 (UniProt Q9H467),-0.153 (inactive)
6,CYFIP1 (UniProt Q7L576),0.035 (inactive)
7,ECH1 (UniProt Q13011),0.014 (inactive)
8,FAM114A2 (UniProt Q9NRY5),0.022 (inactive)
9,EFCAB14 (UniProt O75071),-0.011 (inactive)
10,DDX46 (UniProt Q7L014),0.069 (inactive)
11,FAM177A1 isoform 2 (UniProt Q8N128),0.039 (inactive)
12,DPH5 isoform 5 (UniProt Q9H2P9),0.042 (inactive)
13,DNAJB12 (UniProt Q9NXW2),0.017 (inactive)
14,EXOC4 (UniProt Q96A65),0.001 (inactive)
15,DTNBP1 (UniProt Q96EV8),0.055 (inactive)
16,DYNC1LI2 (UniProt O43237),-0.193 (inactive)
17,EBNA1BP2 (UniProt Q99848),-0.153 (inactive)
18,EEF1B2 (UniProt P24534),0.031 (inactive)
19,DCUN1D1 (UniProt Q96GG9),0.078 (inactive)
20,DLD (UniProt P09622),0.013 (inactive)
21,DNAJC7 (UniProt Q99615),0.042 (inactive)
22,DCAF6 isoform 3 (UniProt Q58WW2),-0.037 (inactive)
23,FAM50A (UniProt Q14320),0.057 (inactive)
